As usually defined, the inhibition is the change of the read-out against control, counted positive when it falls.

Calls of active or inactive are those of the source.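 The calls were made as follows, unless noted: active = compound that reduces growth-factor-driven endothelial tube area in a mixed cell culture, no cutoff stated; inactive = the rest.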

Assay [1] is described as follows: stimulators of insulin release from INS-1E, primary screen, cell-based, 5 mM glucose, NPC library (AID 1117329;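 active = compound raises insulin release from rat beta cells at 5 mM glucose, no numeric limit stated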). To be noted: rat INS-1E insulin secretion, at 10 µM, stronger effect = higher value.
The nature of assay [2]: growth inhibition of GSK3B-pretreated HCT116 cells – cell-based, CellTiter-Glo, 0.2 to 20 µM (AID 1117336;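 active = compounds lowering colon cancer cell viability after pretreatment blocking the GSK3B kinase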). To be noted: HCT116 viability after GSK3B inhibitor, at 20 µM, stronger effect = higher value. Background: In ATP-based viability assays light output follows the ATP content of the culture.
Assay [3] in a line: inhibition of endothelial tube formation, primary screen, imaging, VEGF stimulated, CD31 staining, tube area, NPC library (AID 1117340). To be noted: VEGF-stimulated ADSC/ECFC co-culture, at 10 µM, stronger effect = higher value.
A short description of assay [4]: glucagon-like peptide 1 release enhancers, primary assay, NCI-H716 cell line, NPC library (AID 1117341;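 active = compound raises GLP1 secretion from the human gut endocrine cells, with no numeric limit stated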). To be noted: NCI-H716 cells, at 10 µM, stronger effect = higher value.
Assay [5] in a line: HCT116 colon cancer cell growth inhibition, primary screen, CellTiter-Glo luminescence, NPC library (AID 1117342;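 active = compounds that lower survival of HCT116 colon cancer cells in the luminescence readout, no numeric limit stated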). To be noted: at 20 µM (top of the series).
A short description of assay [6]: CellTiter-Glo luminescent readout of SW480 viability loss, NPC library primary (AID 1117343;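 active = compounds that lower viability of the colon cancer cells in the luminescence readout, with no numeric limit stated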). To be noted: CellTiter-Glo luminescence; at 20 µM (top of the series).
Assay [7] is described as follows: decreased DLD-1 cellular survival, CellTiter-Glo luminescent readout, NPC compound collection, primary HTS (AID 1117346;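 active = compounds that lower survival of DLD-1 colon cancer cells in the luminescence readout, no cutoff given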). To be noted: DLD-1 viability, CellTiter-Glo luminescence; at 20 µM (top of the series).
In assay [8] the target is 6-phosphogluconate dehydrogenase, decarboxylating (Homo sapiens) (UniProt P52209). Nature of the assay: 6PGD enzyme inhibitors, primary screen, biochemical, human, recombinant enzyme, NADPH absorbance (AID 1159550;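 active = at least 20% inhibition of 6-phosphogluconate dehydrogenase activity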). To be noted: recombinant 6PGD, NADPH absorbance 341 nm; at 10 µM; stronger effect = higher value.
The nature of assay [9]: differential killing of epithelial or mesenchymal cells, primary screen, imaging, PC-3E GFP, TEM4-18 mCherry, co-culture (AID 1345086;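 active = compounds killing one labelled cell type while sparing the other, by normalised counts and ratio limits, not self-fluorescent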;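 as to all read-outs here: cells exposed to compound for 72 h before imaging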;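 as to red/green cell ratio (normalised): normalised mesenchymal count divided by normalised epithelial count so high means epithelial killing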). To be noted: imaging cell counts, at 1 µM; for red/green cell ratio (normalised): actives lie on both sides, counts scaled to control wells, 1 = unselective.
[10] abbreviates: measured here: epithelial PC-3E GFP cell survival.
Where [11] appears, read: measured here: mesenchymal TEM4-18 mCherry cell survival.

Chain of 6-phosphogluconate dehydrogenase, decarboxylating (Homo sapiens) (P52209 whole entry, looked up): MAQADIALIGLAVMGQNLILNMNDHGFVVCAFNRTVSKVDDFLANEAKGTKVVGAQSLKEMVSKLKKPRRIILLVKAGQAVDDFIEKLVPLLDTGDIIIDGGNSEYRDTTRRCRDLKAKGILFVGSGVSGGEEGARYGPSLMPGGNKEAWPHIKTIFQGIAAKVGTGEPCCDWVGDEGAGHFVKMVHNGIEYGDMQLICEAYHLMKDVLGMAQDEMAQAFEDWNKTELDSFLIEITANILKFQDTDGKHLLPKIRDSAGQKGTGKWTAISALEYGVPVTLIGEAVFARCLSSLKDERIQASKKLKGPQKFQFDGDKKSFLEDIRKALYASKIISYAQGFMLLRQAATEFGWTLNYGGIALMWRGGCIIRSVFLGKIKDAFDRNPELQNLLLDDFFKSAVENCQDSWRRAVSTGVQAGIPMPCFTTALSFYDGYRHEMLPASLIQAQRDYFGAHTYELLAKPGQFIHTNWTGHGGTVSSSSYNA

As to `CCN(CC)CCOC(=O)C(c1ccccc1)c1ccccc1`, the insulin secretion stimulation in assay [1] was 13.6% (inactive). The viability decrease in assay [2] is -6.6% (inactive). For the same molecule, in assay [3], the tube area decrease was 17.8% (inactive). In addition, in assay [4], the GLP1 secretion stimulation is 0.6% (inactive). For the same molecule, the inhibition of viability in assay [5] is 8.4% (inactive). Moreover, the viability decrease (inhibition) in assay [6] is -5.9% (inactive); in assay [7] it was 5.6% (inactive). In addition, in assay [8], the inhibition is -7.73% (inactive). The red/green cell ratio (normalised) in [9] was 1.2 (inactive). Moreover, the values for the normalised cell number in assay [9] (setting [10]) and in [9] (setting [11]) were 1.02 and 1.22, respectively.
For `CC(=O)OCC(COC(C)=O)OC(C)=O`, the insulin secretion stimulation in assay [1] was 0.7% (inactive). For the same molecule, in [2], the viability decrease is -25.5% (inactive). The tube area decrease in assay [3] was -8.3% (inactive). In assay [4], the GLP1 secretion stimulation was 0.1% (inactive). In addition, in assay [5], the inhibition of viability was -1.2% (inactive). Further, the viability decrease (inhibition) in assay [6] is -5.5% (inactive); in assay [7] it was -3.8% (inactive). Moreover, the inhibition in [8] is 1.31% (inactive). Also, the red/green cell ratio (normalised) in assay [9] is 1.26 (inactive). The normalised cell number stood at 0.97 in assay [9] (setting [10]) and 1.22 in assay [9] (setting [11]).
For the molecule `Cc1ccsc1/C=C/C1=NCCCN1C`, the insulin secretion stimulation in assay [1] is 0.2% (inactive). Also, the viability decrease in [2] is -25.2% (inactive). In addition, the tube area decrease in assay [3] was -9.8% (inactive). The GLP1 secretion stimulation in assay [4] is -0.1% (inactive). In addition, the inhibition of viability in assay [5] is 39.5% (inactive). For the same molecule, the viability decrease (inhibition) was 90.9% (active) in assay [6] and 87.6% (active) in [7]. Also, the inhibition in assay [8] was 5.11% (inactive). Besides, the red/green cell ratio (normalised) in [9] is 1.28 (inactive). For the same molecule, the values for the normalised cell number in [9] (setting [10]) and in assay [9] (setting [11]) were 1.08 and 1.38, respectively.
Take `CN(C)CCCN1c2ccccc2Sc2ccc(C(F)(F)F)cc21`: the insulin secretion stimulation in [1] was 5.8% (inactive). Moreover, the viability decrease in assay [2] was 68.5% (active). Further, in assay [3], the tube area decrease is 45.1% (active). Also, the GLP1 secretion stimulation in assay [4] is 17.9% (inactive). The inhibition of viability in [5] was 88.7% (active). Besides, the viability decrease (inhibition) was 137% (active) in [6] and 101% (active) in [7]. Moreover, the inhibition in assay [8] is 1.69% (inactive). Besides, the red/green cell ratio (normalised) in assay [9] was 1.26 (inactive). Besides, the results for the normalised cell number in assay [9] (setting [10]) and in [9] (setting [11]) were 0.93 and 1.17, respectively.
Consider `CCN(CC)CCNC(=O)c1cc(Br)c(N)cc1OC`, for which, in assay [1], the insulin secretion stimulation is -0.6% (inactive). The viability decrease in assay [2] was -24.9% (inactive). The tube area decrease in assay [3] was 15.9% (inactive). In [4], the GLP1 secretion stimulation was 0.5% (inactive). Besides, in [5], the inhibition of viability was -0.17% (inactive). The viability decrease (inhibition) in assay [6] was -9.9% (inactive); in assay [7] it was -34.1% (inactive). In addition, in [8], the inhibition was 12.4% (inactive). In addition, the red/green cell ratio (normalised) in assay [9] was 0.92 (inactive). In addition, the normalised cell number was found to be 0.97 in [9] (setting [10]) and 0.89 in assay [9] (setting [11]).
For `CN1Cc2c(N)cccc2C(c2ccccc2)C1` (stereo not given), the insulin secretion stimulation in assay [1] is 6.6% (inactive). For the same molecule, the viability decrease in assay [2] was -9.2% (inactive). In addition, in assay [3], the tube area decrease was 3.2% (inactive). For the same molecule, the GLP1 secretion stimulation in [4] is 0.3% (inactive). The inhibition of viability in assay [5] is 10% (inactive). In addition, the viability decrease (inhibition) is 25.6% (inactive) in [6] and 4.2% (inactive) in assay [7]. Further, the inhibition in assay [8] was 5.71% (inactive). Further, in assay [9], the red/green cell ratio (normalised) was 0.78 (inactive). Also, the values for the normalised cell number in assay [9] (setting [10]) and in [9] (setting [11]) were 1.16 and 0.9, respectively.
As for `Oc1cccc(O)c1`, in assay [1], the insulin secretion stimulation is -1.9% (inactive). Moreover, the viability decrease in assay [2] is -0.8% (inactive). Besides, the tube area decrease in assay [3] was 21% (inactive). Also, the GLP1 secretion stimulation in assay [4] was -2.3% (inactive). Also, the inhibition of viability in [5] is 8% (inactive). Also, the viability decrease (inhibition) in assay [6] was 78.9% (active); in assay [7] it was 2.6% (inactive). Further, the inhibition in [8] is -5.12% (inactive). The red/green cell ratio (normalised) in assay [9] is 1.34 (inactive). For the same molecule, the normalised cell number came to 0.71 in [9] (setting [10]) and 0.95 in assay [9] (setting [11]).
Consider `CN(C)CCOC(=O)C(c1ccccc1)C1(O)CCCC1` (stereo not given), for which, in assay [1], the insulin secretion stimulation was 0.2% (inactive). Besides, the viability decrease in assay [2] was -18% (inactive). In addition, the tube area decrease in [3] is -3.4% (inactive). Further, the GLP1 secretion stimulation in [4] is -3.8% (inactive). Moreover, the inhibition of viability in assay [5] is 50.1% (active). The viability decrease (inhibition) in assay [6] was 20.7% (inactive); in [7] it was 31.8% (inactive). Further, the inhibition in assay [8] is -0.0978% (inactive). The red/green cell ratio (normalised) in assay [9] was 1.07 (inactive). Also, the normalised cell number was 1.42 in [9] (setting [10]) and 1.52 in [9] (setting [11]).
In the case of `Cc1c(NC(C)C)c(=O)n(-c2ccccc2)n1C`, in [1], the insulin secretion stimulation is 0.4% (inactive). Also, the viability decrease in assay [2] was 3.8% (inactive). Further, in [3], the tube area decrease was 4% (inactive). Moreover, the GLP1 secretion stimulation in assay [4] was -0.1% (active). In addition, in assay [5], the inhibition of viability was -11% (inactive). The viability decrease (inhibition) in assay [6] is -10% (inactive); in assay [7] it was -1.3% (inactive). For the same molecule, the inhibition in assay [8] is 16.7% (inactive). Moreover, in [9], the red/green cell ratio (normalised) was 0.88 (inactive). For the same molecule, the normalised cell number was 0.91 in [9] (setting [10]) and 0.8 in assay [9] (setting [11]).
Regarding `Cc1nnc(SCC2=C(C(=O)O)N3C(=O)[C@@H](NC(=O)Cn4cnnn4)[C@H]3SC2)s1`, the insulin secretion stimulation in [1] was -1.7% (inactive). In addition, in [2], the viability decrease is 3.2% (inactive). In addition, the tube area decrease in assay [3] is 10.5% (inactive). The GLP1 secretion stimulation in assay [4] is 2.7% (inactive). Moreover, the inhibition of viability in [5] was 1.2% (inactive). Besides, the viability decrease (inhibition) in [6] was 4.8% (inactive); in [7], -22.3% (inactive). Moreover, the inhibition in [8] is 1.44% (inactive). In addition, the red/green cell ratio (normalised) in [9] was 0.96 (inactive). In addition, the normalised cell number is 1.16 in [9] (setting [10]) and 1.12 in assay [9] (setting [11]).
`O=C(O)CCCCCCCC(=O)O`: the insulin secretion stimulation in [1] was 0.4% (inactive). Besides, the viability decrease in assay [2] is -10.2% (inactive). Further, the tube area decrease in assay [3] is 2.7% (inactive). For the same molecule, the GLP1 secretion stimulation in assay [4] is -4.7% (inactive). Besides, the inhibition of viability in assay [5] was -4.13% (inactive). Further, the viability decrease (inhibition) in [6] was 15% (inactive); in assay [7], -3.7% (inactive). In addition, the inhibition in assay [8] is -2.42% (inactive). Also, in [9], the red/green cell ratio (normalised) was 0.99 (inactive). The normalised cell number in assay [9] (setting [10]) came out at 1.08; in assay [9] (setting [11]), 1.07.
For the molecule `CC(C(=O)O)c1ccc2c(c1)[nH]c1ccc(Cl)cc12` (stereo not given), the insulin secretion stimulation in assay [1] is 0.1% (inactive). Moreover, the viability decrease in [2] is 6.1% (inactive). The tube area decrease in assay [3] is 17.9% (inactive). In addition, the GLP1 secretion stimulation in assay [4] is 4.6% (inactive). Besides, the inhibition of viability in [5] is 1.67% (inactive). Besides, the viability decrease (inhibition) in [6] was 36% (inactive); in [7], 14.1% (inactive). Moreover, in assay [8], the inhibition was -6.34% (inactive). In addition, the red/green cell ratio (normalised) in assay [9] is 1.13 (inactive). The normalised cell number worked out at 1.37 in assay [9] (setting [10]) and 1.54 in assay [9] (setting [11]).
In the case of `CC(C(=O)O)c1ccc(C(=O)c2cccs2)cc1` (stereo not given), in assay [1], the insulin secretion stimulation was 1.8% (inactive). In assay [2], the viability decrease was -5.4% (inactive). Moreover, the tube area decrease in [3] was -3.5% (inactive). Moreover, in assay [4], the GLP1 secretion stimulation is -3.9% (inactive). Moreover, the inhibition of viability in assay [5] was 0.8% (inactive). For the same molecule, the figures for the viability decrease (inhibition) in [6] and in assay [7] were -1.2% (inactive) and 0% (inactive), respectively. The inhibition in assay [8] was -2.86% (inactive). For the same molecule, in assay [9], the red/green cell ratio (normalised) was 1.06 (inactive). Besides, the values for the normalised cell number in [9] (setting [10]) and in [9] (setting [11]) were 0.96 and 1.02, respectively.
Take `CCOc1ccc(NC(C)=O)cc1`: in assay [1], the insulin secretion stimulation was -2.2% (inactive). In assay [2], the viability decrease is -4.8% (inactive). In addition, the tube area decrease in assay [3] was -16.7% (inactive). The GLP1 secretion stimulation in assay [4] is 4.4% (inactive). Moreover, the inhibition of viability in [5] was -24.5% (inactive). The viability decrease (inhibition) in [6] was 104% (active); in [7], -6.2% (inactive). Further, in assay [8], the inhibition was 5.26% (inactive). In addition, the red/green cell ratio (normalised) in [9] was 1.26 (inactive). The normalised cell number in assay [9] (setting [10]) was 1.07; in assay [9] (setting [11]), 1.35.
As to `CO[C@]12C[C@@H](COC(=O)c3cncc(Br)c3)CN(C)[C@@H]1Cc1cn(C)c3cccc2c13`, the insulin secretion stimulation in [1] is 8.2% (inactive). For the same molecule, in [2], the viability decrease was 8.4% (inactive). In addition, the tube area decrease in assay [3] is 0.8% (inactive). Moreover, the GLP1 secretion stimulation in [4] was 7.1% (inactive). Besides, the inhibition of viability in assay [5] is 43.7% (inactive). Moreover, the viability decrease (inhibition) in assay [6] was 76.9% (active); in assay [7], 23.6% (inactive). Also, the inhibition in [8] was 6.31% (inactive). For the same molecule, the red/green cell ratio (normalised) in assay [9] is 1.03 (inactive). The values for the normalised cell number in [9] (setting [10]) and in assay [9] (setting [11]) were 0.95 and 0.99, respectively.

The record behind these values is PubChem BioAssay.
